Source: PubChem BioAssay (Tox21)
Records with an inconclusive call do not appear. Unmarked numbers belong to inactive results. Activity calls are given as the source filed them. The call rests on the fitted dose curve.

target: Peroxisome proliferator-activated receptor gamma (Homo sapiens) (UniProt P37231); test: qHTS assay to identify small molecule antagonists of the peroxisome proliferator-activated receptor gamma (PPARg) signaling pathway (AID 743191); details: HEK293H PPARg-UAS-bla, beta-lactamase ratio, antagonist, 17 h; series mostly up to 62.6 µM; ratio activity, negative = inhibition: at the top concentration; further: nearly all actives have a fitted effect of over 30% in size
Source text: U.S. Tox21 Program National Center for Advancing Translational Sciences [NCATS] NIH Chemical Genomics Center [NCGC] U.S. Environmental Protection Agency [EPA] National Institutes of Environmental Health Sciences [NIEHS] National Toxicology Program [NTP] U.S. Food and Drug Administration [FDA] Tox21 Assay Overview: The peroxisome proliferator-activated receptors (PPARs) are lipid-activated transcription factors of the nuclear receptor superfamily with three distinct subtypes namely PPAR alpha, PPAR delta (also called PPAR beta) and PPAR gamma (PPARg). All these subtypes heterodimerize with Retinoid X receptor (RXR) and these heterodimers regulate transcription of various genes. PPAR-gamma receptor (glitazone receptor) is involved in the regulation of glucose and lipid metabolism. To identify the compounds that inhibit PPAR-gamma signaling, GeneBLAzer PPAR gamma UAS-bla HEK293H cell line (Invitrogen, Carlsbad, CA, USA) containing a beta-lactamase reporter gene under control of an Upstream Activator Sequence (UAS) was used to screen the Tox21 compound library.
Tox21 Assay Protocol Summary: PPARg-bla cells were dispensed at 3000 cells/6uL/well in 1536-well black wall/clear bottom plates using a Multidrop Combi (Thermo Fisher Scientific, Waltham, MA) dispenser. After the assay plates were incubated at 37C and 5% CO2 for 5 h, 23 nL of compounds dissolved in DMSO, positive controls or DMSO only was transferred to the assay plate by a Pintool station (Kalypsys, San Diego, CA). The assay plates were incubated at 37C for 17 h. After 1 uL of LiveBLAzerTM B/G FRET substrate was added using a Bioraptr Flying Reagent Dispenser (FRD) workstation (Beckman Coulter, Indianapolis, IN, USA), the plates were incubated at room temperature for 1 h, and fluorescence intensity was measured by an Envision plate reader (PerkinElmer, Shelton, CT).
On the % scale 0 is the no-effect control and ±100 the full control effect; potency means the concentration at half of the fitted maximal effect.

Chain of Peroxisome proliferator-activated receptor gamma (Homo sapiens) (P37231 whole entry, looked up): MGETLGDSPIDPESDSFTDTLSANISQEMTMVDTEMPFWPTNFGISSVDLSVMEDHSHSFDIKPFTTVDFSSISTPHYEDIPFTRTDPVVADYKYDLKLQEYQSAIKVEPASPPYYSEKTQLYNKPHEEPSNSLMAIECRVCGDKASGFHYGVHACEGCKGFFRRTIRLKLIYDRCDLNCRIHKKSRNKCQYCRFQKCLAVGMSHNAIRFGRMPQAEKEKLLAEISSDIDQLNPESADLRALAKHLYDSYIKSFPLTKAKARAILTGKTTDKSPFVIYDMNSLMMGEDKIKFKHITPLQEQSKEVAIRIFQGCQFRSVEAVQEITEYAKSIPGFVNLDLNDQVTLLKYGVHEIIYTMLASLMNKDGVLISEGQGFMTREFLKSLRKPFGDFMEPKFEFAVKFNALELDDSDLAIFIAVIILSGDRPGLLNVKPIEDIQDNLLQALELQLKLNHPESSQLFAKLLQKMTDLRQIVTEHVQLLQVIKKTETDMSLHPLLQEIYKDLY

SMILES	ratio activity, negative = inhibition	Potency
CCC(C)=O	7.86%	–
c1ccc(COCc2ccccc2)cc1	7.66% [at 81.1 µM]	–
Cc1ccc(Nc2nccc(N(C)c3ccc4c(C)n(C)nc4c3)n2)cc1S(N)(=O)=O	–	26.6 µM (active)
O=C(O)c1snc(Cl)c1Cl	22.3%	–
Fc1c(F)c(F)c(Br)c(F)c1F	15.1%	–
Nc1ccc(S(=O)(=O)O)c(N)c1	17%	–
O=C(O)C(Cc1cc(I)c(O)c(I)c1)c1ccccc1 (stereo not given)	–	37.6 µM (active)
CCOC(=O)c1ccccc1C	-5.86%	–
CC(C)CCCCCOC(=O)CCCCC(=O)OCCCCCC(C)C	16.5%	–
Cc1cc(S(=O)(=O)O)ccc1N=Nc1c(O)ccc2ccccc12	22.8%	–
COC(=O)CC(=O)C(C)(C)C	-7.62%	–
C1COCO1	3.53%	–
O=Cc1c(Cl)cccc1Cl	14.8% [at 81.1 µM]	–
O=C1NCCN1	14.5%	–
COc1ccccc1N=Nc1c(S(=O)(=O)O)cc2cc(S(=O)(=O)O)cc(NC(C)=O)c2c1O	9.28%	–
CN1Cc2cc(C(=O)N3CCC(C4CCNCC4)CC3)ccc2N[C@@H](CC(=O)O)C1=O	19.3%	–
COCC(O)CO (stereo not given)	0.349% [at 81.1 µM]	–
CNC(=S)NC	-4.93%	–
CCN(CC)CCNC(=O)c1ccc(NC(C)=O)cc1	4.55%	–
CC(CCO)CCc1ccccc1 (stereo not given)	25.3%	–

SMILES	ratio activity, negative = inhibition	Potency
ON(Cc1ccccc1)Cc1ccccc1	13.3%	–
CCOC(=N)CC(=O)OCC	3.94%	–
CC(=O)[C@H]1CC[C@H]2[C@@H]3C[C@H](C)C4=CC(=O)CC[C@]4(C)[C@H]3[C@@H](O)C[C@]12C	12.1%	–
O=C(Nc1ccc([N+](=O)[O-])cc1)Nc1ccc([N+](=O)[O-])cc1	-10.4%	–
NC(=O)Nc1ccc(Cl)cc1	17.1%	–
CCC1(C)CC(=O)NC1=O (stereo not given)	-4.78%	–
O=C(NCCCN1CCOCC1)c1ccc(Cl)cc1	7.25%	–
CCCCCCCCCCCCCCCCBr	-17.7% [at 29.1 µM]	–
CN1C(=O)CC(C)(c2ccccc2)C1=O (stereo not given)	9.2%	–
CC1=CC(=O)CC(C)(C)C1(O)/C=C/C(C)=C\C(=O)O (stereo not given)	-2.23%	–
CCOC(=O)c1ccccc1OC	-3.58%	–
CC(C)CCCCCCOC(=O)CCCCC(=O)OCCCCCCC(C)C	0.0563%	–
O=C(O)c1ccc(CO)o1	-1.49% [at 81.1 µM]	–
Cc1occc1C(=O)Nc1ccc(C(=O)N2CCC(F)(F)/C(=C\C(=O)N3CCC(N4CCCCC4)CC3)c3ccccc32)cc1	-14.2% [at 29.1 µM]	–
CCCCCCCCCOC(C)=O	8.87%	–
CCCCCC=CCC=CCCCCCCCC(=O)OCC	–	29.8 µM (active)
C=CCNc1nc(NCC=C)nc(N2CCN(C(c3ccc(F)cc3)c3ccc(F)cc3)CC2)n1	0.624%	–
Oc1cc(O)c(Cl)cc1Cl	1.87% [at 81.1 µM]	–
COc1cc2c(N3CCN(C(=O)Nc4ccc(OC(C)C)cc4)CC3)ncnc2cc1OCCCN1CCCCC1	15.8%	–
CC1CN(c2cc3c(cc2F)c(=O)c(C(=O)O)cn3-c2ccc(F)cc2F)CCN1 (stereo not given)	15.7% [at 5.95 µM]	–
